# Data published in PubChem BioAssay (NCI).
# This is part of a sample that, as a whole, favours compounds with a hit. Of some 79,000 tested, about 15% had one in any assay. A number with no mark means an inactive call. The source made the active and inactive calls. Rule as the data show it: active = growth inhibition above about 70%; inactive = the rest.
# Legend:
# [1] = NCI Yeast Anticancer Drug Screen. Data for the rad50 strain (AID 155);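 also: 0% = growth of vehicle-only cultures of the same strain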; details: S. cerevisiae rad50 strain growth inhibition, active compounds read high
# Summary of the method: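 Relative growth inhibition (compound vs vehicle) was measured in yeast with a defined repair-gene alteration.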
# [2] = NCI Yeast Anticancer Drug Screen. Data for the mec2-1 strain (AID 157); details: S. cerevisiae mec2-1 strain, active compounds read high
# Summary of the method: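 mec2-1 yeast strain, carrying an alteration in DNA damage repair or cell cycle control, was exposed to compounds; growth inhibition was measured relative to vehicle-treated controls.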
# [3] = NCI Yeast Anticancer Drug Screen. Data for the sgs1 mgt1 strain (AID 161);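 also: 0% = growth of cultures given vehicle only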; details: S. cerevisiae sgs1 mgt1 strain, active compounds read high
# Summary of the method: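 Compounds are added to genetically altered yeast, and growth is compared with cultures given vehicle alone to give percent inhibition.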
# [4] = NCI Yeast Anticancer Drug Screen. Data for the cln2 rad14 strain (AID 165);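 also: 0% = growth equal to vehicle treated cultures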; details: S. cerevisiae cln2 rad14 strain, active compounds read high
# Summary of the method: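 Yeast carrying cln2 and rad14 alterations (cell cycle control and DNA damage repair) were exposed to compounds. Growth inhibition was measured against vehicle-treated controls.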
# [5] = NCI Yeast Anticancer Drug Screen. Data for the bub3 strain (AID 167); details: S. cerevisiae bub3 mutant strain, active compounds read high
# Summary of the method: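 Screening used yeast with an engineered genetic alteration affecting cell cycle control. Compound-exposed cultures were compared with vehicle cultures, and reduced growth was taken as inhibition.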
# [6] = NCI Yeast Anticancer Drug Screen. Data for the mlh1 rad18 strain (AID 175); details: S. cerevisiae mlh1 rad18 strain growth inhibition, active compounds read high
# Summary of the method: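 Growth inhibition of the yeast strain was measured after compound exposure and expressed relative to vehicle-treated controls. The strain carries defined defects in DNA damage repair.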
# [7] = at 5.0 µM (retest, dose inferred, filed as 0.5)
# [8] = at 50.0 µM (retest, dose inferred, filed as 5.0)
SMILES,"growth inhibition [1, 7]","growth inhibition [1, 8]",growth inhibition ([1]; at 50.0 µM),"growth inhibition [2, 7]","growth inhibition [2, 8]",growth inhibition ([2]; at 50.0 µM),"growth inhibition [3, 7]","growth inhibition [3, 8]",growth inhibition ([3]; at 50.0 µM),"growth inhibition [4, 7]","growth inhibition [4, 8]",growth inhibition ([4]; at 50.0 µM),"growth inhibition [5, 7]","growth inhibition [5, 8]",growth inhibition ([5]; at 50.0 µM),"growth inhibition [6, 7]","growth inhibition [6, 8]",growth inhibition ([6]; at 50.0 µM)
IC(I)=C(I)I,98% (active),93% (active),88.5% (active),100% (active),96% (active),92.2% (active),99% (active),96% (active),91.9% (active),99% (active),96% (active),90.8% (active),100% (active),95% (active),90% (active),99% (active),91% (active),90.1% (active)
CCCC(C)c1ccccc1OP(=S)(S)Oc1ccccc1C(C)CCC (stereo not given),-3%,-3%,97.3% (active),-2%,-1%,97.8% (active),2%,-2%,97.5% (active),3%,0%,96.5% (active),-5%,0%,95.8% (active),0%,-3%,97.2% (active)
OC(CN(CCCl)CCCl)C(O)C(O)C(O)CN(CCCl)CCCl (stereo not given),6%,81% (active),77.6% (active),9%,59%,24%,-4%,33%,30.2%,-6%,50%,82.1% (active),-7%,11%,-12.1%,35%,95% (active),82.1% (active)
CC(=O)Oc1ccc(/C=C/[N+](=O)[O-])cc1,27%,95% (active),98.9% (active),6%,99% (active),99.5% (active),12%,99% (active),93.1% (active),-2%,82% (active),82% (active),5%,99% (active),99.4% (active),12%,98% (active),98.3% (active)
Cc1cc[n+](C2C(=O)c3ccccc3C(=O)C2Nc2cc(Cl)ccc2Cl)cc1 (stereo not given),19%,96% (active),96.8% (active),11%,98% (active),98.8% (active),11%,99% (active),78.9% (active),5%,95% (active),66.2%,15%,98% (active),98.5% (active),12%,98% (active),94.5% (active)
CCC[CH2][Sn]1([CH2]CCC)[O]CC(COc2c(Cl)cc(Cl)cc2Cl)[O]1 (stereo not given),94% (active),94% (active),91.2% (active),92% (active),92% (active),91.3% (active),97% (active),97% (active),90.2% (active),89% (active),89% (active),90% (active),89% (active),89% (active),92.5% (active),91% (active),91% (active),89.8% (active)
Cc1ccc(N=P(c2ccccc2)(c2ccccc2)c2ccccc2)cc1.[Br][Hg][Br],99% (active),99% (active),98.8% (active),100% (active),100% (active),97.6% (active),99% (active),99% (active),98% (active),99% (active),99% (active),98.3% (active),98% (active),99% (active),98.8% (active),99% (active),99% (active),97.1% (active)
COc1ccc(CC2C(=O)NC(C)C(=O)N(C)C3C(=O)N(C)C(Cc4ccc(O)c(c4)Oc4ccc(cc4)C3O)C(=O)NC(C)C(=O)NC(C)C(=O)N2C)cc1 (stereo not given) (tested in a mixture with another compound),31%,99% (active),83.2% (active),28%,100% (active),78% (active),37%,99% (active),86.3% (active),41%,98% (active),78.5% (active),34%,99% (active),83.3% (active),32%,98% (active),69.3%
OC1C2[C@@H](O)CCCN2C[C@@H](O)[C@H]1O (stereo not given in full),15%,21%,-45.2%,11%,13%,-59%,5%,14%,-34.5%,5%,20%,8.4%,6%,8%,4.95%,14%,58%,-15.3%
CCCCCCCCCCCCCCCCOC[C@@H](COC(c1ccccc1)(c1ccccc1)c1ccccc1)O[P+](=S)OC (stereo not given in full),31%,67%,62.4%,20%,39%,85.8% (active),18%,55%,86.5% (active),36%,29%,77.6% (active),43%,58%,82.4% (active),22%,32%,91.1% (active)
